This note sets out measurements from PubChem BioAssay (EPA / NIEHS).

Records with an inconclusive call do not appear. Activity calls are given as the source filed them. The calls were made as follows: active = hit-call score of the fitted dose curve at least 0.9, where 1 is the maximum; inconclusive = response in the unintended direction; inactive = score below 0.9.

Sequence of Peroxisome proliferator-activated receptor gamma (Homo sapiens) (P37231 whole entry, looked up): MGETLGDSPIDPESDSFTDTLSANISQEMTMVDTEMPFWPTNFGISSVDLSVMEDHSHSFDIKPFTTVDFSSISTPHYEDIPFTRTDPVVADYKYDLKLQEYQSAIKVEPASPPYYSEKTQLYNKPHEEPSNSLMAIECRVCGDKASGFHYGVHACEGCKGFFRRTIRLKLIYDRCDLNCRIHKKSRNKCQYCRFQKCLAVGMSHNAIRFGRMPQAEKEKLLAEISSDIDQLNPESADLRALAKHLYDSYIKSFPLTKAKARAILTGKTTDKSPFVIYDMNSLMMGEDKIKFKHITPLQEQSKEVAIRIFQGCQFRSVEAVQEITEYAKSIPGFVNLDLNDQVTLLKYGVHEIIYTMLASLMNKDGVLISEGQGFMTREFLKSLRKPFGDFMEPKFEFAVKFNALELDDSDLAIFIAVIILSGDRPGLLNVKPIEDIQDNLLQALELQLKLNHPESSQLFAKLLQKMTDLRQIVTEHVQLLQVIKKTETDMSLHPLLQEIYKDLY

The target of this assay is Peroxisome proliferator-activated receptor gamma (Homo sapiens) (UniProt P37231). Put plainly: NVS_NR_hPPARg: NovaScreen (NVS) Nuclear Receptor Binding Assay for human Peroxisome Proliferator-activated Receptor gamma (PPARg) (AID 2283370). In a few lines:
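Chemicals were tested first in duplicate at 25 uM, then in concentration series if active. Binding to cell-free PPARg protein was measured by fluorescence polarization after 2 h, with loss of signal scored against DMSO.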
As usually defined, the AC50 is the midpoint of the concentration-response curve, whichever way the signal moves. With `O=S1OC[C@@H]2[C@H](CO1)[C@]1(Cl)C(Cl)=C(Cl)[C@@]2(Cl)C1(Cl)Cl` (some centres not stated), the AC50 is 14.9 µM (active).
Same read-out and setting: under `O=C1c2ccccc2C(=O)C1C(=O)C(c1ccccc1)c1ccc(Cl)cc1` (configuration not stated) stands 16.2 µM (active).
The same measure, in the same setting: the value for `COCCl` was 4.2 µM (active).
For the compound `CCC[CH2][Sn]([Cl])([Cl])[CH2]CCC`, the compound was classed as inactive.
The same measure, in the same setting: the value for `CC(C)N(C(=O)CCl)c1ccccc1` was “inactive”; that for `CC(=Cc1ccccc1)[N+](=O)[O-]` was “inactive”.
Regarding `Oc1c(Br)cc(Br)cc1Br`, the compound was classed as inactive.
With `CCOCn1c(-c2ccc(Cl)cc2)c(C#N)c(Br)c1C(F)(F)F`, the compound was classed as inactive.
As for `O=S1(=O)OC(c2cc(Br)c(O)c(Br)c2)(c2cc(Br)c(O)c(Br)c2)c2ccccc21`, the AC50 is 2.87 µM (active).
For `O=[N+]([O-])c1ccc(Cl)c([N+](=O)[O-])c1`, the result was inactive.
Same read-out and setting: under `COc1ccccc1N` stands “inactive”.
On the same count and under the same terms, the value for `CCC[CH2][Sn]([CH2]CCC)([CH2]CCC)[CH2]CCC` was “inactive”; that for `O=[N+]([O-])c1ccccc1O` was “inactive”.
Still for that read-out and setting: the value for `Cc1cc(Cl)ccc1OC(C)C(=O)O` (configuration not stated) was “inactive”; that for `O=C(CCl)Nc1ccccc1` was “inactive”.
`O=C(O)COc1cc(Cl)c(Cl)cc1Cl`: the AC50 is 7.47 µM (active).
For `Oc1cc(Cl)c(Cl)cc1Cl`, the outcome was inactive.
